Unmarked numbers belong to inactive results. Records with an inconclusive call do not appear. Active and inactive are the calls of the source. Unless noted, the call rests on the fitted dose curve; in most records, active means well fitted curve in the direction sought with a large enough effect; inconclusive means small, poorly fitted or top-dose-only effect, or another doubt; inactive means no such curve, though single readings can be large; an effect the other way counts as inactive or inconclusive.

Test [1] in a line: Cell Viability - BJ (AID 421; calls by dose curve;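 further: potency means the concentration at half of the fitted maximal effect; cells exposed to compound for 40 hours at 37 °C before readout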). The following applies: BJ fibroblast viability, qHTS. The gist of the method: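 Cytotoxicity in human BJ foreskin fibroblasts is scored as loss of cellular ATP after a 40-hour exposure, measured by luciferase luminescence. Controls are DMSO and 100 uM tamoxifen.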
In general terms: Quantitative high-throughput screening tests each substance at several concentrations.

Test [2] in a line: Cellular Toxicity (caspase-3) HepG2 (AID 654).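 Further: cells exposed to compound for 16 hours before reading; 0% = DMSO alone and 100% = caspase signal from 100 µM tamoxifen.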 The following applies: HepG2 caspase-3 activation, luminescence, 0% = DMSO only, 100% = tamoxifen; series mostly up to 92.2 µM. The method in brief: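 qHTS, HepG2, 1500 cells/well, complete medium; cpd 16 h 37 °C; Caspase-Glo 3/7, 20 min RT; lum. Norm: DMSO vs 100 uM tamoxifen; AC50 Hill fit.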
A short description of test [3]: Cellular Toxicity (caspase-3) BJ (AID 658).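 Further: cells exposed to compound for 16 hours.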 The following applies: BJ fibroblasts, luminescence, normalized: DMSO 0%, staurosporine 100%; series mostly up to 91.7 µM. The gist of the method: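 Readout: Caspase-Glo 3/7 luminescence increase in BJ cells after 16 hr treatment at 37 °C. Staurosporine and tamoxifen served as positive controls; AC50 values came from Hill modelling of data normalized to DMSO and 10 uM staurosporine.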

Test [4] can be described thus: Cellular Toxicity (caspase-3) MRC-5 (AID 659). The settings on record: MRC-5 cells, luminescence, normalized: DMSO 0%, 10 µM staurosporine 100%; series mostly up to 91.7 µM. The gist of the method: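 Concentration-dependent caspase 3/7 activation is measured in human normal lung fibroblasts (MRC-5) following 16-hour treatment. AC50 values come from standard Hill-equation modeling of luminescence normalized to DMSO and 10 uM staurosporine.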

A short description of test [5]: Cellular Toxicity (caspase-3) Hek293 (AID 664).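 Further: cells exposed to compound for 16 h at 37 °C before readout.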 The settings on record: HEK293 caspase-3 activation, DMSO = 0%, 100 µM tamoxifen = 100%; at 92.2 µM (top of the series). The gist of the method:
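Activation of caspase-3/7 is measured as increased luminescence from cleaved peptide-aminoluciferin substrate in HEK293 cells treated 16 hours at 37 °C. AC50 values come from Hill-equation fits of concentration-response data.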

Test [6] is described as follows: Cellular Toxicity (caspase-3) N2a (AID 665).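 Further: compound exposure lasted 16 h at 37 °C before readout.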 The settings on record: N2a cells, luminescence, normalized: DMSO 0%, 10 µM staurosporine 100%; series mostly up to 92.2 µM. The gist of the method:
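Plated mouse neuroblastoma N2a cells received titrated compounds for 16 h in complete medium. Caspase activity was then detected with a peptide-aminoluciferin luminescent reagent.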

The nature of test [7]: Cellular Toxicity (caspase-3) NIH 3T3 (AID 666).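 Further: caspase signal read after 16 h compound exposure; 0% = DMSO basal and 100% = 100 µM tamoxifen stimulation.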 The settings on record: NIH 3T3 caspase-3 activation, apoptosis/toxicity; series mostly up to 92.2 µM. The method in brief:
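Concentration-response qHTS in NIH 3T3 mouse fibroblasts scores caspase-3/7 activation as rising luminescence after 16 hr compound exposure. Signals are scaled between DMSO-only and 100 uM tamoxifen.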

The nature of test [8]: Cell Viability - LYMP2-001 (AID 921). Further: nearly all actives have a fitted effect of over 70% in size. Further: potency means the concentration at half of the fitted maximal effect. The following applies: LYMP2-001 lymphoblastoid cell viability; series mostly up to 92.2 µM. The gist of the method: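 Cellular ATP loss read by luciferase luminescence after 24 h compound exposure at 37 C in complete medium. LYMP2-001 lymphoblastoid cells, 2500/well; qHTS concentration-response data fitted with Hill equation for AC50.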

The nature of test [9]: MultiTox-Fluor Cytotoxicity Assay - LYMP1-001 - Dead Cells (AID 946). The following applies: LYMP1-001 lymphoblastoid cells, dead-cell protease fluorescence; series mostly up to 92.2 µM. The gist of the method: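 Seed 2500 LYMP1-001 cells/well, incubate 5 hr at 37 C; add compound, 16 hr at 37 C; add MultiTox-Fluor reagent, 60 min RT; read dead-cell fluorescence Ex/Em=485/520. Normalize to DMSO and 15 uM tetraoctylammonium bromide.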

A short description of test [10]: MultiTox-Fluor Cytotoxicity Assay - LYMP1-002 - Live Cells (AID 955).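 Further: cells exposed to compound for 16 hours; on the % scale 0 is the no-effect control and ±100 the full control effect.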 The settings on record: LYMP1-002 lymphoblastoid live-cell protease fluorescence viability; series mostly up to 46.1 µM. The method in brief:
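Cytotoxicity in the human lymphoblastoid line LYMP1-002 is measured as loss of live-cell protease activity after 16 h treatment in complete culture medium. AC50 is derived from Hill-equation fits of qHTS concentration-response data.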

The nature of test [11]: MultiTox-Fluor Cytotoxicity Assay - LYMP1-003 - Dead Cells (AID 961). Further: nearly all actives have a fitted effect of over 70% in size. The following applies: LYMP1-003 lymphoblastoid cells, dead-cell protease fluorescence; series mostly up to 92.2 µM. The gist of the method:
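LYMP1-003 lymphoblastoid, 2500 cells/well, 5 hr settle then 16 hr cpd at 37 C; MultiTox-Fluor reagent 60 min RT; Ex/Em 485/520 dead-cell signal; norm. DMSO = 0%, 15 uM tetraoctylammonium bromide = 100%; Hill AC50.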

Test [12] can be described thus: MultiTox-Fluor Cytotoxicity Assay - LYMP1-003 - Live Cells (AID 962).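 Further: cells exposed to compound for 16 hours at 37 °C; 0% = DMSO only and full loss = 92 µM tetraoctylammonium bromide; cytotoxic hits lower the live-cell protease signal.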 The following applies: LYMP1-003 lymphoblastoid cells, MultiTox-Fluor live-cell protease fluorescence; series mostly up to 92.2 µM. The gist of the method: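 Cells plated at 2500 per well and incubated 5 hr; compounds added and incubated 16 hr at 37 C; MultiTox-Fluor reagent added for 60 min at room temperature; fluorescence of liberated AFC measured at 405/510 nm.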

Test [13] can be described thus: Cell Viability - LYMP2-025 (AID 976).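 Further: plate controls were DMSO only for no effect and tetraoctylammonium bromide control for full effect.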 The settings on record: LYMP2-025 lymphoblastoid cell viability; series mostly up to 92.2 µM. The method in brief:
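In qHTS format, LYMP2-025 lymphoblastoid cells in complete culture medium received compound for 24 hr; ATP-based CellTiter-Glo signal gave viability, with AC50 derived by Hill equation.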

A short description of test [14]: Cell Viability - LYMP1-002 - Assay at 24 hr (AID 993). Further: on the % scale 0 is the no-effect control and ±100 the full control effect. The settings on record: LYMP1-002 lymphoblastoid cells viability; series mostly up to 92.2 µM. The method in brief: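 qHTS, LYMP1-002 lymphoblastoid, 24 h cpd, 37 C, CellTiter-Glo ATP luminescence; AC50 via Hill eq.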
A short description of test [15]: Cell Viability - LYMP1-002 - Assay at 40 hr (AID 994).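 Further: 0% = DMSO only and full inhibition = 92 µM tetraoctylammonium bromide; nearly all actives have a fitted effect of over 60% in size.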 The following applies: LYMP1-002 lymphoblastoid cell viability; series mostly up to 92.2 µM. The gist of the method:
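Viability in the human lymphoblastoid line was measured as intracellular ATP via CellTiter-Glo after 40 hr compound exposure. Tetraoctylammonium bromide served as positive control.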

Test [16] is described as follows: qHTS Assay for Identification of Small Molecule Inducers of Hypoxia Response (AID 2120; active means well fitted curve in the direction sought with a large enough effect in the signal ratio, with a control signal flat, not every such curve was filed as active; the % refers to the signal ratio; further: 0% is about no effect). The following applies: hypoxia response reporter cells, beta-lactamase ratio readout; series mostly up to 104 µM. The method in brief:
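Induction of beta-lactamase reporter activity was measured in CellSensor HRE-bla ME-180 cells after 17 h compound treatment at 37 degrees C, using CCF4 substrate and the 460nm/530nm emission ratio to derive AC50 values.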

In test [17] the target is Peroxisome proliferator-activated receptor alpha (Homo sapiens) (UniProt Q07869). Description: qHTS assay for small molecule agonists of the peroxisome proliferator-activated receptor alpha (PPARalpha) signaling pathway (AID 651778). Further: % of control where 0% means no effect. The following applies: PathHunter PPARalpha complementation, chemiluminescence, 6 h; hits give high values. The gist of the method: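 Chemiluminescence from complemented enzyme reported PPARalpha activation in cells after 6 hr of compound treatment at 37 C. The detection reagent was incubated for 60 min at room temperature, and compounds were scored as agonists.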
Peroxisome proliferator-activated receptor alpha (Homo sapiens), sequence (Q07869 whole entry, looked up): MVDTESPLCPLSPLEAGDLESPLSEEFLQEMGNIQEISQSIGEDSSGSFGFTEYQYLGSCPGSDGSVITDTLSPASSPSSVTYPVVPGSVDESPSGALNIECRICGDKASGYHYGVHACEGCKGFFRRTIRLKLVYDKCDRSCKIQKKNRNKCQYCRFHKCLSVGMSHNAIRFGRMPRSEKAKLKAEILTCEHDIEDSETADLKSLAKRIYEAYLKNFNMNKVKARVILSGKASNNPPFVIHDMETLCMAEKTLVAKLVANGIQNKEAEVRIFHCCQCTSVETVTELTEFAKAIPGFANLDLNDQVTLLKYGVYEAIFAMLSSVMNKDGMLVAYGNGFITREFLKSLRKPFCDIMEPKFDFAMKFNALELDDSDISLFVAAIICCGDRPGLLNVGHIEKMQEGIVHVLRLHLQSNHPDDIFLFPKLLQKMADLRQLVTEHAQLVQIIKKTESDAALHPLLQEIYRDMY

Test [18] is described as follows: qHTS assay for cell viability of the p53RE-bla HCT-116 cell line (AID 743292). Further: on the % scale 0 is the no-effect control and ±100 the full control effect; nearly all actives have a fitted effect of over 55% in size. The settings on record: p53RE-bla HCT-116 viability, ATP luminescence, 16 h; series mostly up to 95 µM. The method in brief: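 Intracellular ATP of p53RE-bla HCT-116 cells measured by luciferase luminescence following 16 h compound incubation at 37 C; DMSO-only wells served as vehicle controls.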

A short description of test [19]: Cell Viability - LYMP2-021 (AID 974).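 Further: compound exposure lasts 24 hours at 37 °C; on the % scale 0 is the no-effect control and ±100 the full control effect; nearly all actives have a fitted effect of over 55% in size.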 The settings on record: LYMP2-021 lymphoblastoid cells viability; series mostly up to 92.2 µM. The gist of the method: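 Concentration-response cytotoxicity in a human lymphoblastoid line: 24 hr treatment at 37 C in complete culture medium, tetraoctylammonium bromide as positive control, luminescent ATP quantitation as viability measure.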

Test [20] is described as follows: Cell Viability - LYMP2-006 (AID 978). Further: on the % scale 0 is the no-effect control and ±100 the full control effect; nearly all actives have a fitted effect of over 60% in size. The settings on record: LYMP2-006 lymphoblastoid cell viability, qHTS; series mostly up to 92.2 µM. The gist of the method: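 Potency values are Hill-fit AC50s for decreases in intracellular ATP (CellTiter-Glo luminescence). LYMP2-006 lymphoblastoid cells, 2500 per well, were exposed to compound in complete culture medium for 24 hr at 37 C.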

For the compound `CN(C)c1ccc(N(C)C)cc1`, the Potency was over 92 µM in [1] and 50.1 µM (active) in [8]. For the same compound, the result in test [2], in test [3], in [4], in test [6], in [9] and in test [10] was inactive. For the same compound, the compound was called inactive in test [12]. In addition, the caspase-3 activation in test [5] is -1.04%. In addition, the Potency entry in test [7], in test [11], in [13], in test [14], in test [15] and in test [16] was “inactive” throughout. In [18], the Potency result is “inactive”. In addition, the max response in test [17] was -4.1%.

For the compound `Nc1c(Br)cc([N+](=O)[O-])cc1[N+](=O)[O-]`, the Potency in [1] is over 92 µM. Besides, the compound was classed as inactive in test [2], in [3], in test [4], in [6], in test [9] and in test [10]. Further, the compound was called inactive in test [12]. Moreover, the caspase-3 activation in [5] is 4.97%. Moreover, the Potency entry in [7], in test [8], in test [11], in test [19], in [13] and in [20] was “inactive” each time. The Potency result in [14], in [15], in [16] and in test [18] was “inactive” in each case. Further, the max response in [17] was -5.44%.

With `Nc1ccc(Cc2ccc(N)c(Cl)c2)cc1Cl`, the Potency in test [1] was over 92 µM. In addition, the outcome in [2], in test [3], in test [4], in test [6], in test [9] and in test [10] was inactive. Further, the compound was called inactive in test [12]. Besides, in test [5], the caspase-3 activation was 1.19%. Besides, the Potency result in test [7], in test [8], in test [11], in test [19], in test [13] and in [20] was “inactive” throughout. Besides, the Potency result in test [14], in test [15], in test [16] and in test [18] was “inactive” in each case. For the same compound, the max response in test [17] was 2.66%.

For the compound `CCCC[N+](=O)[O-]`, the Potency in [1] is over 92 µM. For the same compound, the outcome in [2], in test [3], in test [4], in test [6], in test [9] and in test [10] was inactive. Further, in test [12], the compound was classed as inactive. In addition, the caspase-3 activation in test [5] is 23.2%. Also, the Potency entry in test [7], in test [8], in [11], in test [19], in test [13] and in test [20] was “inactive” throughout. The Potency entry in test [14], in test [15], in test [16] and in [18] was “inactive” in each case. Also, the max response in test [17] was 1.08%.

Source of the values: PubChem BioAssay (NCATS).
